Experimental data published in PubChem BioAssay AID1159580 (chemical genetic matrix, 2015).
Screen size: about 5,500 compounds; about 2,000 (36%) were called active. Not shown: some 18% with an inconclusive outcome. No stated cut-off is given here; in the data, active means normalized growth mostly below about 0.91 (no sharp cut-off); inconclusive means no clear call, values can overlap the other calls; inactive means mostly above about 0.92. The list shows a part of the results.

Assay: chemical genetic growth profiling, strain panel (AID 1159580);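 further: tested at 20 µM; growth read once vehicle control cultures reached saturation at 30 °C; 1 = growth at the plate median or of vehicle wells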
Settings: S. cerevisiae deletion strains, growth OD

Measured: normalized growth

O=C(O)CCCO
inactive: locus YHR030C, strain SLT2, stronger effect = lower value 1.05 | locus YHR079C, strain IRE1, stronger effect = lower value 1.05 | locus YJL095W, strain BCK1, stronger effect = lower value 1.01 | locus YJR066W, strain TOR1, stronger effect = lower value 0.976 | locus YLR113W, strain HOG1, stronger effect = lower value 1.02 | locus YNL183C, strain NPR1, stronger effect = lower value 0.983 | locus YOR231W, strain MKK1, stronger effect = lower value 1.02 | locus YPL256C, strain CLN2, stronger effect = lower value 1.01
